Results reported in PubChem BioAssay (NCATS).
Several values for one entry are separate records, joined by “and”; a condition that tells them apart may be missing. Equal values may be shown once. Results filed as inconclusive are left out. A call without a number means that no potency is given here. A number with no mark means an inactive call. Activity calls are given as the source filed them. The call rests on the fitted dose curve; in most records, active means well fitted curve in the direction sought with a large enough effect; inconclusive means small, poorly fitted or top-dose-only effect, or another doubt; inactive means no such curve, though single readings can be large; an effect the other way counts as inactive or inconclusive.

Columns and labels:
[1] = biological target: Cellular tumor antigen p53 (Homo sapiens) (UniProt P04637); assay: Primary qHTS for small molecule compounds that upregulate eGFP-tagged delta133p53alpha (in N-terminal) cells. (AID 2060322); conditions: NCI-H358 eGFP-delta133p53alpha fluorescence, 24 h; activation: hits give high values; further: nearly all actives have a fitted effect of over 75% in size; further: potency means the concentration at half of the fitted maximal effect;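 on activation: cells pre-induced with doxycycline then dosed without doxycycline; series mostly up to about 56 µM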
Chain of Cellular tumor antigen p53 (Homo sapiens) (P04637 whole entry, looked up): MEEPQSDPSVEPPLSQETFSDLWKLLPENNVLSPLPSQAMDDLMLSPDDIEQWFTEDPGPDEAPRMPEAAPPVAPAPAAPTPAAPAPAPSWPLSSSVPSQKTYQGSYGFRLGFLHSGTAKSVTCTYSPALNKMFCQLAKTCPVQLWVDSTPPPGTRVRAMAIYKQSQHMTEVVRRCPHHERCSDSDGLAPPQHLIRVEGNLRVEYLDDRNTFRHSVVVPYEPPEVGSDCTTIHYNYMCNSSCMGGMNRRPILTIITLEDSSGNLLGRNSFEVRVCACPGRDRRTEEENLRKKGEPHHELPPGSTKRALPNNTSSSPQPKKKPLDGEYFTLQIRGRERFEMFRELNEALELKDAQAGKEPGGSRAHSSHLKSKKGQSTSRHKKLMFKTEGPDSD
Summary of the method: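 NCI-H358 cells pre-induced 24 h with 10 ng/ml doxycycline for eGFP-delta133p53alpha, plated dox-free and exposed 24 h at 37C to titrated compounds. Fixed, Hoechst-stained; gated GFP peak intensity by laser scanning cytometry, normalized to DMSO (0%) and 57.5 uM 5-azacytidine (100%).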

[2] = biological target: Aldehyde dehydrogenase, mitochondrial (Homo sapiens) (UniProt P05091); assay: qHTS for Inhibitors of the Aldehyde Dehydrogenase Family (ALDH2) Primary screen (AID 2061308); further: nearly all actives have a fitted effect of over 55% in size
[3] = biological target: Retinaldehyde dehydrogenase 3 (Homo sapiens) (UniProt P47895); assay: qHTS for Inhibitors of the Aldehyde Dehydrogenase Family (ALDH1A3) Validation screen (AID 2061312); further: nearly all actives have a fitted effect of over 45% in size; further: potency means the concentration at half of the fitted maximal effect
[4] = biological target: Retinaldehyde dehydrogenase 3 (Homo sapiens) (UniProt P47895); assay: qHTS for Inhibitors of the Aldehyde Dehydrogenase Family (ALDH1A3) Primary screen (AID 2061315)

Compound | activation [1] | Potency [2] | Potency [3] | Potency [4] | activity change, negative = inhibition [2] | activity change, negative = inhibition [3] | activity change, negative = inhibition [4] | Potency [1]
CN[C@@H]1[C@@H](O)[C@@H](O[C@@H]2[C@@H](O)[C@H](O[C@H]3O[C@@H]([C@@H](C)NC)CC[C@H]3N)[C@@H](N)C[C@H]2N)OC[C@]1(C)O | -8.59% | inactive | inactive | inactive |  |  |  | 
CC(C)[C@@H](c1ccc(C(F)(F)F)cc1CN(Cc1cc(C(F)(F)F)cc(C(F)(F)F)c1)c1nnn(C)n1)N1CCC(C(=O)O)CC1 | 6.68% | inactive | inactive | inactive |  |  |  | 
O=C(/C=C/c1c(C(=O)O)[nH]c2cc(Cl)cc(Cl)c12)Nc1ccccc1 | -11.9% | inactive | inactive | inactive |  |  |  | 
C[C@]12CC[C@@H]3c4ccc(OC(=O)c5ccccc5)cc4CC[C@H]3[C@@H]1CC[C@@H]2O | 14.3% | inactive | inactive | inactive |  |  |  | 
O=C(O)CC1CCC(c2ccc(NC(=O)c3nnc(Nc4ccc(F)c(F)c4)o3)cc2)CC1 (stereo not drawn) | -0.955% | inactive | inactive | inactive |  |  |  | 
N=C(N)c1ccc2nc(-c3cc(CC(=O)NC(CC(=O)O)C(=O)O)cc(-c4cc(S(N)(=O)=O)ccc4O)c3O)[nH]c2c1 (stereo not drawn) | -8.59% | inactive | inactive | inactive |  |  |  | 
O=C1N=C(N2CCOCC2)CN1c1ccc(Cl)cc1 | -6.21% | inactive | inactive | inactive |  |  |  | 
CCN(CC)CCCS(=O)(=O)N[C@H](CCc1ccccc1)c1nc(Cc2ccc(Br)cc2)no1 | 7.64% | inactive | inactive | inactive |  |  |  | 
O=C(COc1ccc(C(=O)c2ccccc2)cc1)NC1CCN(Cc2ccccc2)CC1 | -6.68% | inactive | inactive | inactive |  |  |  | 
O=C(O)[C@@H]1C[C@H]2C[C@@H](CCc3nn[nH]n3)CC[C@H]2CN1 | 4.77% | inactive | 10 µM (active) | inactive |  |  |  | 
O=C(NCCN1CCN(c2cccc3c2OCCO3)CC1)c1ccc(F)cc1 | -9.07% | inactive | inactive | inactive |  |  |  | 
O=C(O)CC1CCC(c2ccc(-c3ccc4nc(C(=O)NCc5ccc(OC(F)(F)F)cc5)cn4c3)cc2)CC1 (stereo not drawn) | 9.07% | inactive | inactive | inactive |  |  |  | 
N[C@@H]1c2cccnc2[C@H](OC(=O)N2CCC(n3c(=O)[nH]c4ncccc43)CC2)CC[C@H]1c1cccc(F)c1F | -10.5% | inactive | inactive | inactive |  |  |  | 
O=C(CCCCN1CCOCC1)Nc1ccc(-c2cccnc2)cc1 | -8.11% | inactive | inactive | inactive |  |  |  | 
COc1cc(N2CCOCC2)ccc1NC(=O)c1csc(-c2cccnc2)n1 | 24.8% | inactive | inactive | inactive |  |  |  | 
COc1cc(Nc2nc3c(s2)CCCC3c2ccccc2)ccc1-n1cnc(C)c1 (stereo not drawn) | -18.6% |  |  |  | 1.32% [at 11.2 µM] | 6.59% [at 20.1 µM] | 0.24% [at 11.2 µM] | 
Cc1c(OCc2cccc(-c3ccc(C(=O)O)cc3)c2)cc2c(c1C)C(=O)C(C1CCCC1)C2 (stereo not drawn) | -8.59% | inactive | inactive | inactive |  |  |  | 
CNc1cc2[nH]c(=O)n(-c3ccc(NC(=O)NS(=O)(=O)c4ccc(Cl)s4)cc3)c(=O)c2cc1F | 8.11% | inactive | inactive | inactive |  |  |  | 
O=C(NCCCN1CCOCC1)c1cnn2c(-c3ccccc3)cc(-c3ccccc3)nc12 | -6.68% | inactive | inactive | inactive |  |  |  | 

Compound | activation [1] | Potency [2] | Potency [3] | Potency [4] | activity change, negative = inhibition [2] | activity change, negative = inhibition [3] | activity change, negative = inhibition [4] | Potency [1]
O=C(NCCCc1ccccc1)C1CCC(CNS(=O)(=O)c2cccc3nsnc23)CC1 (stereo not drawn) | -3.34% | inactive | inactive | inactive |  |  |  | 
CC(=O)NC1=NN(C(C)=O)C(C)(c2ccccc2)S1 (stereo not drawn) |  | inactive | inactive | inactive |  |  |  | 12 µM (active)
O=C(NC/C=C/CN1CCN(c2cccc(Cl)c2Cl)CC1)c1ccc(-c2ccccn2)cc1 | 6.68% | inactive | inactive | inactive |  |  |  | 
COc1cc(Nc2nc3ccccc3nc2NS(=O)(=O)c2ccc(NC(=O)c3ccc(OC)c(C)c3)cc2)cc(OC)c1 | -18.6% | inactive | inactive | inactive |  |  |  | 
Cn1c(SCC(=O)N2CCC[C@H]2C(=O)Nc2ccccc2-c2ccccc2)nc2ccccc21 | 4.77% | inactive | inactive | inactive |  |  |  | 
COc1ccccc1-n1c(SCC(=O)Nc2nc3ccc(C)cc3s2)nc2c(c1=O)SCC2 | -11.9% | inactive | inactive | inactive |  |  |  | 
CCCCOc1ccc(-c2cncc(C(=O)NCc3cccnc3N3CCOCC3)c2)cc1Cl | 7.64% | inactive | inactive | inactive |  |  |  | 
CC(=O)c1ccc2c(c1)[C@H](NC(=O)c1ccc(F)c(Cl)c1)[C@H](O)C(C)(C)O2 | 7.16% | inactive | inactive | inactive |  |  |  | 
CCOc1nc2c(N)ncnc2n1CC | -10% | inactive | inactive | inactive |  |  |  | 
CN(C)S(=O)(=O)c1ccc(NC(=S)N2CCC(C(O)(c3ccccc3)c3ccccc3)CC2)cc1 | -6.68% | inactive | inactive | inactive |  |  |  | 
CN1CCN(C2=Nc3ccccc3Nc3ccc(OS(=O)(=O)C(F)(F)F)cc32)CC1 | -11.9% | inactive | inactive | inactive |  |  |  | 
O=C(NCC1(N2CCN(c3ccccc3)CC2)CCOCC1)c1cccnc1Sc1ccccc1 | -3.34% | inactive | inactive | inactive |  |  |  | 
C=CC(C)(O)CC[C@@H]1[C@@]2(C)CCCC(C)(C)C2CC[C@@]1(C)O (stereo partly drawn) | 1.91% | inactive | inactive | inactive |  |  |  | 
O=C(CCCN1CCN(c2ccccn2)CC1)c1ccc(F)cc1 | -3.82% | inactive | inactive | inactive |  |  |  | 
O=C(c1cn(Cc2cncn2Cc2ccc(Br)cc2)cc1-c1cccc2ccccc12)N1CCOCC1 |  | inactive | inactive | inactive |  |  |  | 26.9 µM (active)
C[C@@H]1O[C@@H](O[C@H]2[C@H](Oc3cc(O)c(C(=O)CCc4ccc(O)cc4)c(O)c3)O[C@H](CO)[C@@H](O)[C@@H]2O)[C@H](O)[C@H](O)[C@H]1O | -10.5% | inactive | inactive | inactive |  |  |  | 
CCCC(=O)C1CCN(c2ncnc3c2CN(C(=O)c2ccc(-c4ccccc4)cc2)CC3)CC1 | -12.4% | inactive | inactive | inactive |  |  |  | 
OCC(O)CN1CCN(c2ccccc2)CC1 (stereo not drawn) | -0.837% and 0.955% | inactive | inactive | inactive |  |  |  | 
Cc1ccc(C2(C(=O)N3CCC(n4nc(-c5ccccc5)oc4=O)CC3)CC2)cc1 | -1.91% | inactive | inactive | inactive |  |  |  | 

Compound | activation [1] | Potency [2] | Potency [3] | Potency [4] | activity change, negative = inhibition [2] | activity change, negative = inhibition [3] | activity change, negative = inhibition [4] | Potency [1]
CCCCc1c(-c2ccc(OC)cc2)[nH]c2nccnc12 | 5.25% | inactive | inactive | inactive |  |  |  | 
C/C(=C\C(=O)OCCCCCCCCC(=O)O)C[C@@H]1OC[C@H](C[C@@H]2O[C@H]2[C@@H](C)[C@H](C)O)[C@@H](O)[C@H]1O | -7.64% | inactive | inactive | inactive |  |  |  | 
Cc1cc(C)nc(SCC(=O)Nc2ncc(Cc3cccc4ccccc34)s2)n1 | -8.11% | inactive | inactive | inactive |  |  |  | 
CNS(=O)(=O)CC1CCC(N(C)c2ncnc3[nH]ccc23)CC1 (stereo not drawn) | -0.477% | inactive | inactive | inactive |  |  |  | 
CN(C)c1ccnc2sc3c(=O)n(N4CCCCCC4)cnc3c12 | -18.1% | inactive | inactive | inactive |  |  |  | 
O=C(NCCN1CCOCC1)c1cc2c(Oc3ccc(NC(=O)C4(C(=O)Nc5ccc(F)cc5)CC4)cc3)ccnc2[nH]1 | 10% | inactive | inactive | inactive |  |  |  | 
Fc1ccc2c(CCNCc3cccc(OCC(F)(F)C(F)F)c3)c[nH]c2c1 | 3.34% | inactive | inactive | inactive |  |  |  | 
Cc1cc(C)c(-c2csc(NC(=O)c3ccccc3)n2)c(C)c1 | 21% | inactive | inactive | inactive |  |  |  | 
Cc1nc(C(=O)N2CCC[C@H]2Cc2nnc(-c3ccccc3)o2)c(-c2ccccc2F)s1 | 3.82% | inactive | inactive | inactive |  |  |  | 
Cc1c(NC(=O)N2CCOCC2)ccc2c1c1ccccc1n2C(C)C | -19.1% | inactive | inactive | inactive |  |  |  | 
CC(C)c1ccc(-c2cc(=O)c3ccccc3o2)cc1 | -14.8% | inactive | inactive | inactive |  |  |  | 
c1cc(OCCCN2CCCCC2)ccc1CN1CCCCC1 | 5.25% | inactive | inactive | inactive |  |  |  | 
O=C(NCc1ccccn1)Nc1nnc(-c2ccco2)o1 | 11.9% | inactive | inactive | inactive |  |  |  | 
COc1cccc(C(=O)N2CCN(C(=O)COc3cccc(C)c3)CC2)c1OC | 4.77% | inactive | inactive | inactive |  |  |  | 
CNC(C)C(=O)NC(C(=O)N1CCCC1C(=O)Nc1snnc1-c1ccccc1)C1CCCCC1 (stereo not drawn) | 11% | inactive | inactive | inactive |  |  |  | 
Cc1[nH]cnc1C1CCN(c2nc3cccc4c3n2CCC4=O)CC1 | 1.43% | inactive | inactive | inactive |  |  |  | 
COc1ccc(-c2csc(NC(=O)[C@H]3CCCCN3S(=O)(=O)c3ccc(C)cc3)n2)cc1 | -8.59% | inactive | inactive | inactive |  |  |  | 
CN(C)CCC(CSc1ccccc1)Nc1ccc(S(=O)(=O)NC(=O)c2ccc(N3CCN(Cc4ccccc4-c4ccc(Cl)cc4)CC3)cc2)cc1[N+](=O)[O-] (stereo not drawn) |  | inactive | inactive | inactive |  |  |  | 16.9 µM (active)
Clc1cccc(-c2nnnn2Cc2cccnc2)c1Cl | 12.9% and -2.86% | inactive | inactive | inactive |  |  |  | 
